Bioassay records from PubChem.
Dicer inh – inhibitors of Dicer pre-microRNA processing, primary screen, biochemical, cat-ELCCA, chemiluminescence; AID 1347074, 2019; Endoribonuclease Dicer (Homo sapiens), Q9UPY3; cat-ELCCA pre-miR-21 Dicer processing; stronger effect = higher value; z-score at 25 µM; 47,000 tested, 6% active; in the data active = z-score above about 3, passing the limit was not always enough;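 also: plate controls were vehicle for no effect and no enzyme for full effect; higher signal means more uncleaved substrate so more Dicer inhibition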
* hit, by the source's call; ! = not confirmed by another sample. Many of the other results were omitted from the sample, so hits are more common in it than they were.

SMILES	Dicer inh
Cc1oc2ccc(OC(=O)N3CCOCC3)cc2c1C(=O)OC(C)C	-0.19
Cc1cc(-c2ccccc2)nnc1NCCN1CCOCC1	-0.37
COc1ccc(Oc2coc3cc(OC(=O)c4ccco4)ccc3c2=O)cc1	0.95
C=CCN1C(=O)C2(/C(=C(/O)c3ccccc3)C(=O)C(=O)N2CCCN2CCOCC2)c2ccccc21 (stereo not drawn)	3.5*
O=C(Nc1ccccc1)NC1CCS(=O)(=O)C1 (stereo not drawn)	2.8
CC1CCC2C(=O)N(c3ccc(C(=O)O)cc3)C(=O)C2C1 (stereo not drawn)	1.9
Cc1ccc(-c2nc3ccccc3[nH]2)cc1	0.21
Cc1onc(-c2ccccc2Cl)c1C(=O)N(C1CCCCC1)C1CCCCC1	1.1
Cc1c(CN2CCC(C(=O)c3ccc(F)cc3)CC2)sc2ccccc12	9.1
COC(=O)CSc1cc(C)nc(N)n1	-0.59
CCOC(=O)c1cc(-c2ccccc2)sc1NC(=O)CN(CC)CC	-4
O=S(=O)(Cc1cccc(-c2noc(-c3ccccc3Cl)n2)c1)c1ccc(Cl)cc1	-2
O=C(O)CCCC(=O)Nc1cc(-c2ccccc2)[nH]n1	-1.2
CCOc1ccccc1C1C(C(=O)OC(C)C)=C(C)Nc2nnnn21 (stereo not drawn)	4.5*
C=CCn1c2ccccc2c2nnc(SCC(=O)Nc3cc(C)on3)nc21	0.28
CN(C(=O)Nc1ccccc1)n1cnc2ccccc2c1=O	1.9
C=CCSc1nnc2c(n1)[nH]c1c(C)cccc12	1
COc1ccc2[nH]cc(CCNC(=O)C3CC3)c2c1	-0.76
CC1(C)NC(=O)N(CC(O)CN(c2ccccc2)S(=O)(=O)c2ccccc2)C1=O (stereo not drawn)	2.2
Cc1cccc(C)c1NC(=S)Nc1ccc(C(C)C)cc1	-0.05
O=C1C=C(NCc2ccncc2)CC(c2ccccc2)C1 (stereo not drawn)	1.8
CCc1nc(N)nc2c1C(=O)CC(C)(C)C2	-2.8
CCOC(=O)C(C)Oc1cc(OC(C)C(=O)OCC)c2c(=O)cc(-c3ccccc3)oc2c1 (stereo not drawn)	4.1*
Cc1cc(C(=O)Nc2ccc(C3CCCCC3)cc2)n(Cc2cccc(C(F)(F)F)c2)n1	-1.2
COc1ccc([N+](=O)[O-])c(OC)c1C(=O)NC(=O)Nc1c(Cl)cc([N+](=O)[O-])cc1Cl	-0.56
SMILES	Dicer inh
CC(C)(C)c1ccc(C(=O)/C=C/C(=O)O)cc1	-0.72
Cc1cc(C)nc(SCC(=O)c2ccc(O)cc2O)n1	0.35
CCCC(=O)N1c2cc(C)ccc2C(=C2SC(C(=O)OC)=C(C(=O)OC)S2)C(=S)C1(C)C	2
Cc1cc(Cl)ccc1Oc1ncccc1N	-2.9
Cc1ccc2c(N)c(C(=O)c3ccc(-c4ccccc4)cc3)sc2n1	3.2*
O=C(O)c1cccc(N2C(=O)C3CC=C(Cl)CC3C2=O)c1 (stereo not drawn)	0.43
Cn1c(=O)[nH]c(=O)c2c1nc(NCc1ccco1)n2Cc1ccc(F)cc1	-2.7
CCc1cc2c(=O)c(-c3nc4ccccc4n3C)coc2c(CN(CC)CC)c1O	0.32
O=C(O)CCC(=O)N1CCCc2ccccc21	2.3
C/C(=N\OCc1cccc(C(=O)O)c1)c1ccc(Cl)cc1	1.9
COc1ccc([C@@H]2Sc3ccccc3N(CCN(C)C)C(=O)[C@@H]2OC(C)=O)cc1	-0.98
Cn1c(=O)n(Cc2ccc(Cl)cc2)c(=O)c2c1ncn2CCO	-1.1
O=C(CC1(O)C(=O)N(Cc2ccccc2)c2ccccc21)c1ccc(Cl)cc1 (stereo not drawn)	3*
CCOC(=O)c1cnn(-c2ccccc2)c1NC(=O)CN1CCOCC1	0.11
NC(N)=N/N=C/c1ccc(Cl)cc1Cl	4.5*!
COc1ccc(OC)c(C2C3=C(CC(C)(C)CC3=O)NC3=C2C(=O)c2ccccc23)c1 (stereo not drawn)	0.33
CCc1ccc(-n2nnnc2/C=C/N(C)C)cc1	1.7
O=C1CNC(=S)N1Cc1cccs1	0.48
O=S(=O)(Nc1ccc2ccccc2n1)c1ccccc1Cl	2.1
CCn1c2c(c(=O)[nH]c1=O)C(c1ccc(C(=O)O)cc1)C1=C(N2)c2ccccc2C1=O (stereo not drawn)	-2.9
Oc1ccc(-c2csc(Cc3c[nH]c4ccccc34)n2)cc1O	5.6*
COc1ccccc1C1C2=C(Nc3c1c(=O)[nH]c(=O)n3C)c1ccccc1C2=O (stereo not drawn)	-0.58
c1ccc(Nc2ccc(-c3ccccc3)nn2)cc1	-0.19
NC(=O)c1nn2c(C(F)(F)F)cc(-c3ccccc3)nc2c1Br	-0.38
CC(C)(C)c1ccc(NC(=O)Oc2ccccc2N2CCOCC2)cc1	-0.14
SMILES	Dicer inh
CC(=NCc1cccc(CN=C(C)c2ccccc2O)c1)c1ccccc1O	1.9
CCCOc1ccc(-c2cn3ccccc3n2)cc1	3.9*
CCc1ccc2oc(-c3cc(N)ccc3Cl)nc2c1	4.5*
COCCOc1ccc(N=Cc2ccccc2O)cc1C(=O)O	-0.4
N=C(N)SCc1ccc(F)cc1	0.2
CCOc1ccccc1/C=C1N=C(/C=C/c2ccccc2)OC/1=O	2
CC(=O)c1ccc(C#N)c(SCC(=O)c2ccccc2)n1	0.91
O=C1CC(c2ccccc2)Oc2ccc(Cl)cc21 (stereo not drawn)	-1.4
CSc1nn(-c2ccccc2)c(N)c1S(=O)(=O)c1ccc(Cl)cc1	-0.93
Cc1cc(-c2nc(C)c(C(=O)NNC(=O)Nc3ccc(Cl)cc3Cl)s2)no1	3.1*
CCCN1C(=O)C2(/C(=C(/O)c3ccc(C)c(F)c3)C(=O)C(=O)N2CCCOC)c2ccccc21 (stereo not drawn)	1
CCc1ccc(C2C(C(=O)OCC3CCCO3)=C(C)NC3=C2C(=O)CC(C)(C)C3)cc1 (stereo not drawn)	7*
CCCOc1ccc(OCCSc2nc3ccccc3[nH]2)cc1	-0.33
S=C1SCN(CC2CC2)CN1CC1CC1	0.9
O=C1/C(=C/c2ccc(-c3cccs3)s2)COc2c(F)cc(F)cc21	-1.3
Cc1ccc(/C=C/c2nn3c(-c4ccco4)nnc3s2)cc1C	2.2
C(=C\c1ccccc1)/CN1CCN(C/C=C/c2ccccc2)CC1	-1.6
CCNc1nc(C(=O)O)nc(N2CCOCC2)n1	2.8
O=C(CSC1=NCCS1)NC1Cc2ccccc2C1	0.6
Cc1ccc(C)c(CSc2nc(C3CCCCC3)c(C#N)c(=O)[nH]2)c1	4.3*
Cc1cc(=O)n2c([nH]c3ccccc32)c1C#N	-1.4
CCOC(=O)c1sc2ncn3c(-c4cccc(C)c4)nnc3c2c1C	-0.86
Cc1cc(C)nc(N/C=C(\C#N)S(=O)(=O)c2ccccn2)n1	-0.4
Cc1ccc2c(c1)C(=O)C(=O)N2CCOc1ccc(Br)cc1	0.93
CC(=O)OCc1cc(/C=N/N(C(C)=O)c2ccccc2)nn1-c1ccccc1	3.5*
SMILES	Dicer inh
O=C(Cn1nc(C(F)(F)F)c2c1CCCC2)N1CCCc2ccccc21	0.09
CCOC(=O)c1cc(C)nc(Sc2ccccc2NC(=O)c2ccccc2)c1C#N	-2.6
COC(=O)C(C(=O)OC)c1c([N+](=O)[O-])c(=O)n(C)c2ccccc12	-0.52
COc1cc2c(cc1OC)/C(=C\C#N)NCC2	-1.4
CCOC(=O)c1c(NC(=O)c2ccco2)sc2c1CCCCC2	5.7*
CCOc1ccc(/C(O)=C2\C(=O)C(=O)N(c3nccs3)C2c2ccc(Cl)cc2)cc1 (stereo not drawn)	1
CCO/C=N\C1=C(C#N)C(c2ccc(Cl)cc2)c2ccc3ccccc3c2O1 (stereo not drawn)	3.9*
